Several values for one entry are separate records, joined by “and”; a condition that tells them apart may be missing. Equal entries are not always repeated. This is part of a sample that, as a whole, favours compounds with a hit. Of some 83,000 tested, about 20% had one in any assay.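 Compound tested at a single concentration for 48 hours in 96-well plates; a percent growth value below 10 was scored as active.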 Activity calls are given as the source filed them.
test system: EKVX NSCLC; experiment: NCI-60 one-dose screen, 48 h (100 = growth as untreated, 0 = no growth, -100 = all killed); settings: 10 µM
Experimental: Growth inhibition of the EKVX human Non-Small Cell Lung tumor cell line is measured as a screen for anti-cancer activity. Cells are grown in 96 well plates and exposed to the test compound for 48 hours. Compounds are tested at a single concentration, which is 10^-5 M for most compounds. The reported endpoint is percent growth (GI% or GIPRCNT), where numbers from 0 - 100% represent growth inhibition, and numbers from -100% - 0 represent cell death. For example, a value of 40 represents 60% growth inhibition. A value of 0 means no net growth occurred over the course of the experiment. A value of -40 indicates 40% of cells at the beginning of the experiment died by the end of the experiment. A value of -100 means all cells are dead at the end of the experiment.
NCI-60 Human Tumor Cell Lines Screen was performed using the standard one-dose NCI protocol, which is described in more detail at https://dtp.cancer.gov/discovery_development/nci-60/default.htm.
Compounds with GIPRCNT values below 10 were considered active. Activity score was based on GIPRCNT using the following formula: […]
Score is 0 for GIPRCNT values of 100 or above, 50 for GIPRCNT values of 0, and 100 for GIPRCNT values of -100.

| SMILES | growth |
| --- | --- |
| CC(C)(O)/C=C/C(=O)[C@](C)(O)[C@H]1[C@H](O)C[C@@]2(C)[C@H]3CC=C4[C@@H](C[C@H](O)C(=O)C4(C)C)[C@]3(C)C(=O)C[C@]12C | 18.4% (inactive) |
| C=C1[C@@H](C)C2[C@H](Cc3ccccc3)NC(=O)[C@]23[C@H](OC(C)=O)/C=C/[C@@](C)(O)C(=O)[C@@H](C)C/C=C/[C@H]3[C@@H]1O (stereo not given in full) | 50.5% (inactive) |
| COc1cc2c(cc1OC)[C@@H]1N(CC2)C(=O)c2ccccc2[C@@]1(C)C(=O)O | 103% (inactive) |
| CN1C(=O)[C@]23SSC1(C)C(=O)N2[C@H]1Nc2ccccc2C1([C@@]12c4ccccc4N[C@@H]1N1C(=O)C4(C)SS[C@]1(C(=O)N4C)[C@H]2O)[C@@H]3O (stereo not given in full) | -97.4% (active) |
| CC(=O)O[C@@H]1C[C@H]2O[C@@H]3C=C(C)CC[C@]3(C)[C@]1(C)[C@]21CO1 | 26% (inactive) |
| COc1cc(C)c(-c2ccc(OC)c(=O)cc2C)c(OC)c1OC | 36.6% (inactive) and 97.1% (inactive) |
| COc1cc2c(O[C@@H]3OC[C@H](OC(C)=O)[C@H](OC(C)=O)[C@H]3O)c3c(c(-c4ccc5c(c4)OCO5)c2cc1OC)C(=O)OC3 | 39.5% (inactive) |
| CC1=C2C(=C[C@@](C)(COC(=O)c3ccc(S(=O)(=O)F)cc3)[C@@H]2OC(=O)c2ccc(S(=O)(=O)F)cc2)C(=O)[C@](C)(O)C12CC2 | 23.6% (inactive) |
| C/C=C/CC(C)C(O)[C@H](NC(=O)[C@@H]1CCCN1C(=O)C(C)(C)NC(=O)CCCCCCCCC)C(=O)N[C@@](C)(CC)C(=O)N[C@@H](CCC(N)=O)C(=O)N[C@H](CCC(N)=O)C(=O)NC(C)(C)C(=O)NC(C)(C)C(=O)N[C@@H](CCC(N)=O)C(=O)N[C@H](CC(C)C)C(=O)N[C@H](CO)CC(C)C (stereo not given in full) | 0.155% (active) and 23% (inactive) |
| C[C@@H]1C[C@H]2C(=O)O[C@@H](C)C(NC(=O)[C@H](Cc3cc(F)cc(F)c3)NC(=O)Nc3ccc(OS(=O)(=O)F)cc3)C(=O)N3CCC[C@H]3C(=O)N3CCO[C@H](C)[C@H]3C(=O)N[C@@H](CO)C(=O)N2C1 (stereo not given in full) | 34% (inactive) |
| CC(C)=CCc1c2c(c(O)c3c1O[C@]14C(=C[C@@H]5C[C@H]1C(C)(C)O[C@@]4(C/C=C(/C)C(=O)O)C5=O)C3=O)C=CC(C)(C)O2 | -62.3% (active) |
| C/C=C/CC(C)C(O)[C@H](NC(=O)[C@@H]1CCCN1C(=O)C(C)(C)NC(=O)CCCCCCCCC)C(=O)NC(C)(C)C(=O)N[C@@H](CCC(N)=O)C(=O)N[C@H](CCC(N)=O)C(=O)NC(C)(C)C(=O)NC(C)(C)C(=O)N[C@@H](CCC(N)=O)C(=O)N[C@H](CC(C)C)C(=O)N[C@H](CO)CC(C)C (stereo not given in full) | 22.6% (inactive) and -41.8% (active) |
| COc1cc2c(O[C@@H]3OC[C@H](O)[C@H](O)[C@H]3O)c3c(c(-c4ccc5c(c4)OCO5)c2cc1OC)C(=O)OC3 | 70% (inactive) |
| CCC(C)[C@H]1C(=O)O[C@H](C(C)C)C(=O)N(C)[C@@H](C(C)C)C(=O)O[C@H](C(C)C)C(=O)N(C)[C@@H](C(C)C)C(=O)O[C@H](C(C)C)C(=O)N1C (stereo not given in full) | 24% (inactive) |
| CC1=C(CCC=NNC(N)=O)C2=C(C)C3(CC3)[C@@](C)(O)C(=O)C2=C1 | -12.8% (active) |
| COc1cc(OC)c(S(=O)(=O)N(CCCl)CCCl)cc1C(=O)/C=C/c1ccc(Cl)cc1 | 85.5% (inactive) |
| COC1[C@@H]2C[C@H]3C(C)(C)O[C@@](C/C=C(/C)C(=O)O)(C2=O)[C@]32Oc3c(CC=C(C)C)c4c(c(O)c3C(=O)[C@H]12)C=CC(C)(C)O4 (stereo not given in full) | -46.5% (active) |
| CC1=C[C@H]2O[C@@H]3C[C@@H](O)[C@](C)([C@@]2(C)CC1)[C@@]31CO1 | 38.3% (inactive) |
| COc1cccc2c1cc([N+](=O)[O-])c1c(C(=O)O)cc3c(c12)OCO3 | 97% (inactive) |
| NC1CCc2cc(O)c(O)cc2C1 (stereo not given) | 93.9% (inactive) |

| SMILES | growth |
| --- | --- |
| N#Cc1c(-n2c(Br)c(Br)c3cc(Br)ccc32)[nH]c2c(Br)cc(Br)cc12 | 3.62% (active) |
| C[C@@H]1CCC/C=C/[C@H]2C[C@@H](O)C[C@@H]2[C@@H](O)/C=C/C(=O)O1 | 11.5% (inactive) |
| CC1=C(CN(O)C(N)=O)C2=C(C)C3(CC3)[C@@](C)(O)C(=O)C2=C1 | -24.1% (active) |
| CCCCCCCCCC(=O)N[C@@](C)(CC)C(=O)N1CCC[C@H]1C(=O)N[C@@H](CC(C)C)C(=O)N[C@@](C)(CC)C(=O)N[C@@H](CCC(N)=O)C(=O)N[C@H](CCC(N)=O)C(=O)NC(C)(C)C(=O)NC(C)(C)C(=O)N[C@@H](CCC(N)=O)C(=O)N[C@H](CC(C)C)C(=O)N[C@H](CO)CC(C)C | -86.7% (active) and -89.1% (active) |
| CC1=C[C@H]2O[C@@H]3C[C@H]4OC(=O)/C=C\C=C\[C@H]([C@@H](C)O)OCC[C@@H](C)[C@H](O)C(=O)OC[C@@]2(CC1)[C@]4(C)[C@]31CO1 | -28.5% (active) |
| O=C(CCCc1ccc(N(CCCl)CCCl)cc1)OCc1ccccc1 | 101% (inactive) |
| CN(CCF)/N=N/c1nc[nH]c1C(N)=O | 75.9% (inactive) |
| CC1=C2C(=C[C@@](C)(C=O)[C@@H]2O)C(=O)[C@](C)(O)C12CC2 | 15% (inactive) |
| CC1=C(CN(O)C(N)=O)C2=C(C)C3(CC3)[C@](C)(O)C(=O)C2=C1 | 8.16% (active) |
| N#Cc1nc(-c2ccccc2)oc1N1CCC(S(=O)(=O)F)CC1 | 103% (inactive) |
| COC(=O)[C@H]1[C@@H](O)[C@@]2(O)c3c(OC)cc(OC)cc3O[C@@]2(c2ccc(OC)cc2)[C@@H]1c1ccccc1 | -5.16% (active) |
| CC1=C2C(=O)[C@](C)(CO)C=C2C(=O)[C@](C)(O)C12CC2 | 64.7% (inactive) |
| CC1=C2C(=C[C@@](C)(COC(=O)c3ccc(S(=O)(=O)F)cc3)[C@@H]2O)C(=O)[C@](C)(O)C12CC2 | -4.53% (active) |
| C/C=C/CC(C)C(O)[C@H](NC(=O)[C@@H]1CCCN1C(=O)C(C)(C)NC(=O)CCCCCCCCC)C(=O)N[C@@](C)(CC)C(=O)N[C@@H](CCC(N)=O)C(=O)N[C@H](CCC(N)=O)C(=O)NC(C)(C)C(=O)N[C@@](C)(CC)C(=O)N[C@@H](CCC(N)=O)C(=O)N[C@H](CC(C)C)C(=O)N[C@H](CO)CC(C)C (stereo not given in full) | 106% (inactive) and -68.1% (active) |
| Cc1ccc(CNc2nc3ccc(OC/C(=C/F)CN)cc3o2)cn1 | 61.7% (inactive) |
| C/C=C/CC(C)C(O)[C@H](NC(=O)[C@@H]1CCCN1C(=O)C(C)(C)NC(=O)CCCCCCC)C(=O)N[C@@](C)(CC)C(=O)N[C@@H](CCC(N)=O)C(=O)N[C@H](CCC(N)=O)C(=O)NC(C)(C)C(=O)NC(C)(C)C(=O)N[C@@H](CCC(N)=O)C(=O)N[C@H](CC(C)C)C(=O)N[C@H](CO)CC(C)C (stereo not given in full) | 100% (inactive) and 5.16% (active) |
| CC1=C[C@H]2O[C@@H]3C[C@H]4OC(=O)/C=C\C=C\[C@H]([C@@H](C)O)OCC/C(C)=C/C(=O)OC[C@@]2(CC1)[C@]4(C)[C@]31CO1 | -25.1% (active) |
| CC1=C2C(=C[C@@](C)(COS(C)(=O)=O)[C@@H]2O)C(=O)[C@](C)(O)C12CC2 | 4.37% (active) |
| C/C=C\C(=O)O[C@@H]1CC2O[C@@H]3C=C(C)C(=O)C[C@]3(C)[C@]1(C)[C@]21CO1 | -2.36% (active) |
| CC(=O)O[C@@H]1[C@@H]2O[C@H]2[C@@](C)(O)C(=O)[C@@H](C)C/C=C/[C@H]2[C@@H]3O[C@]3(C)[C@@H](C)C3[C@H](Cc4ccccc4)NC(=O)[C@@]312 (stereo not given in full) | 39.1% (inactive) |
